Compound activity as filed in PubChem.
CYP2C9 inh: blocks human cytochrome P450 2C9; inhibition, % at 5 µM; AID 777; P11712; CYP2C9 Supersomes, luciferin-H conversion, luminescence; hit rate 20% among 96,000;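 active = blocking of liver enzyme CYP2C9 beyond about 50% at 5 µM, limit read from the data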
Cav32 inh: inhibitors of human Cav3.2 T-type calcium channel | O95180 | Cav3.2-expressing cells, Fluo-4 calcium fluorescence FDSS; hits give low values | B-score at 10 µM | hit rate 4% among 100,000;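 active = single-dose well whose peak fluorescence ratio is a statistical outlier from its plate by either plate-standardised score or position-corrected B-score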
PTK2B oligo ant: blocks oligomerization of human Pyk2 in cells | Q293 cells, Pyk2 FERM NanoBiT luminescence; hits give low values | hit rate 0.83% among 99,000 | Q14289 | z-score (the deposit names both 25 µM and 10 µM);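 active = Z-score of -3 or lower, scaled per plate to the spread of control and sample wells; inactive = z-score above -3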;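 also: negative z-score means lost luminescence so less FERM oligomerization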
CYP2C19 inhib: blocks human cytochrome P450 2C19; CYP2C19 Supersomes, luciferin-H EGE luminescence, 30 min; inhibition, % at 5 µM; hit rate 21% among 96,000;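 active = CYP2C19 inhibition above a set limit at 5 µM in the primary screen, cut at about 50% in these data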
CYP2C19 activ: activators of human cytochrome P450 2C19. AID 1025. recombinant CYP2C19, luciferin-H EGE luminescence; hits give high values; 0 = fully inhibited enzyme, 1 = untreated enzyme. P33261. 96,000 tested, under 10 active. activation factor at 5 µM;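 active = activation factor of at least 2 at 5 µM in the primary screen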
CYP2C9 act: CYP2C9 (human) activation | P11712 | recombinant CYP2C9, luciferin-H conversion, luminescence; hits give high values; factor 1 = untreated enzyme, 0 = blocked | activation factor at 5 µM | hit rate 1.4% among 96,000 | AID 1024;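 active = activation factor of 2 or more for CYP2C9 at a 5 µM dose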
Each line names hits and unclear results; the compound was inactive in the other large screens. Only some compounds are listed: those with a hit (about 27% of all), similar ones and a draw of the others.

O=C(O)Cn1cc(C(=O)c2cccs2)c2ccccc21	none
CC(=O)N1CCc2cc(S(=O)(=O)NCCC(=O)NC3CCCc4ccccc43)ccc21 (stereo not drawn)	none
O=C(Nc1ccc(Br)cn1)C1CCCN1S(=O)(=O)c1ccccc1 (stereo not drawn)	CYP2C9 inh 77, CYP2C19 inhib 52
CCc1ccc2[nH]c(=O)c(CN(Cc3ccc4c(c3)OCO4)Cc3nnnn3C3CCCC3)cc2c1	CYP2C9 inh 60.5
O=C(COc1ccccc1)Nc1ccc(S(=O)(=O)NCc2ccco2)cc1	CYP2C9 inh 50.8
N#CC1=C(N)NC(SCC(=O)Nc2ccccc2)=C(C#N)C12CCCC2	CYP2C9 inh 95, CYP2C19 inhib 99
CCn1c(SCC(=O)Nc2ccc3c(c2)oc2ccccc23)nnc1-c1ccc(N)cc1	CYP2C9 inh 78.2
O=C(Nc1ccccc1F)C1CCCN(S(=O)(=O)c2cccc3cccnc23)C1 (stereo not drawn)	CYP2C19 inhib 76 (no result: PTK2B oligo ant)
O=S(=O)(Nc1cc(Cl)ccc1N1CCCCC1)c1cccs1	CYP2C9 inh 53.2, Cav32 inh -5.69, CYP2C19 inhib 81.5
O=C(Nc1ccccc1N1CCN(C(=O)c2ccc(Cl)cc2)CC1)c1cccnc1	CYP2C9 inh 93, CYP2C19 inhib 88
CCN(CCNC(=O)C1CCN(Cc2nc(-c3ccc(Cl)cc3)oc2C)CC1)c1ccccc1	Cav32 inh -8.4
O=C(NCc1ccc2c(c1)OCO2)C1CCN(c2ccc(S(=O)(=O)N3CCCC3)cc2)CC1	CYP2C9 inh 63
Cc1ccc(NC(=O)CN2C(=O)NC3(CCc4ccccc43)C2=O)cc1Cl (stereo not drawn)	none
COCc1nnc(NC(=O)CC(C)c2ccccc2)s1 (stereo not drawn)	none (no result: Cav32 inh)
O=c1c2[nH]c3ccc(Cl)cc3c2ncn1CCN1CCCCC1	CYP2C9 inh 59, CYP2C19 inhib 74
CCO[C@H]1OC(C(N)=O)=C[C@@H](C(C)(C)C)[C@@H]1CCCO	none (no result: CYP2C9 inh, PTK2B oligo ant, CYP2C19 inhib, CYP2C19 activ, CYP2C9 act)
Cc1n[nH]c(C)c1S(=O)(=O)N1CCc2ccccc21	CYP2C19 inhib 61.4
COC(=O)/C=C1/S/C(=N/NC(=O)c2ccccc2)NC1=O	none
CN=C(Nc1ccccc1OC)SC1CC(=O)N(c2ccc(C(=O)OC)cc2)C1=O (stereo not drawn)	none
CCCCNC(=O)CCn1c(=O)c2ccccc2n(CC(=O)N2CC(C)CC(C)C2)c1=O (stereo not drawn)	CYP2C9 inh 95
CCOC(=O)c1cnc(SCc2nc(N)nc(Nc3ccc(C)cc3)n2)nc1N	CYP2C9 inh 53.7, CYP2C19 inhib 53.6
CC(C)c1ccccc1OCC(=O)NCC(c1cccs1)N1CCOCC1 (stereo not drawn)	CYP2C19 inhib 68
CC(=O)N=C(N)Sc1nc2ccccc2[nH]1	none (no result: CYP2C9 inh, CYP2C19 inhib, CYP2C19 activ, CYP2C9 act)
Cc1cccc(OCCn2nc(C(=O)O)c3ccccc3c2=O)c1	CYP2C9 inh 68.4, CYP2C19 inhib 71.6
Cc1cccc(N2C(=O)CSC2c2cccnc2)c1 (stereo not drawn)	none
O=C(Cc1ccc(Cl)cc1)Nc1cccc(-c2nnc(-c3ccco3)o2)c1	CYP2C9 inh 77.6, CYP2C19 inhib 80.4
Cc1nc(-c2ccccc2)sc1C1(C)CC(c2cccc([N+](=O)[O-])c2)=NO1 (stereo not drawn)	none (no result: CYP2C9 inh, PTK2B oligo ant, CYP2C19 inhib, CYP2C19 activ, CYP2C9 act)
CCCCn1c(SCC(=O)N2CCOCC2)nnc1-c1cccs1	CYP2C9 inh 62.1
CC(=O)Nc1ccc(S(=O)(=O)Nc2nc3ccccc3nc2Nc2ccc3ccccc3c2)cc1	none (no result: CYP2C9 inh, Cav32 inh, CYP2C19 inhib, CYP2C19 activ, CYP2C9 act)
CCN1C(=O)N[C@@H](CCc2ccccc2)C(C(C)=O)=C1C	none (no result: CYP2C9 inh, PTK2B oligo ant, CYP2C19 inhib, CYP2C19 activ, CYP2C9 act)
CCOc1ccc(-c2nnn(CC(=O)Nc3cc(OC)cc(OC)c3)n2)cc1OCC	none
c1ccc2nc3c(nc2c1)[nH]c1ccccc13	none
O=c1c2ccccc2nc(-c2ccco2)n1Cc1ccccc1	none
Cc1cc(C)cc(COn2ccnc2)c1	CYP2C19 inhib 69
COC(=O)CCC(=O)Nc1cccc(Br)c1	none
Cn1c(CSc2nc3ccccc3n2C)nc2ccccc21	CYP2C19 inhib 83.9
O=C(CSc1nnc(CNC(=O)c2c(F)cccc2Cl)o1)NCc1ccc2c(c1)OCO2	none
CCn1cc(C(=O)Nc2ccc(C(=O)N3CCCC3)cc2)c(=O)c2ccc(C)nc21	none (no result: Cav32 inh, PTK2B oligo ant)
Cc1c(NC(=O)c2ccc(Br)o2)c(=O)n(-c2ccccc2)n1C	none
Cc1oc(-c2ccc(Cl)cc2)nc1CN1CCCC(C(=O)N2CCN(C(=O)c3ccco3)CC2)C1 (stereo not drawn)	CYP2C9 inh 52.3, CYP2C19 inhib 55.0 (no result: PTK2B oligo ant)
CC1(C(=O)CSc2nc3ccccc3s2)CCC(=O)O1 (stereo not drawn)	none
CC(=O)Nc1nc(COc2ccc3ccccc3c2)cs1	none
COC(=O)c1cc(NC(=O)CN(c2ccc3c(c2)OCO3)S(C)(=O)=O)ccc1Cl	CYP2C9 inh 93, CYP2C19 inhib 93
CCn1c(=O)n(CC(=O)NCc2ccccc2OC)c(=O)c2ccccc21	CYP2C19 inhib 53.8
Cc1ccc(C)c(NC(=S)NC(NC(=O)N(C)C)C(Cl)(Cl)Cl)c1 (stereo not drawn)	CYP2C9 inh 78, CYP2C19 inhib 70
O=C(OCC(F)(F)C(F)F)c1ccccc1C(=O)Oc1ccc(F)cc1F	CYP2C9 inh 75.9, CYP2C19 inhib 90.5
CCC(SCC(=O)OC)C(=O)Nc1nnc(C(C)C)s1 (stereo not drawn)	none (no result: PTK2B oligo ant)
O=C(NCCO)C1(c2ccc(Cl)cc2)CCCC1	none
CCc1c(C(=O)NNC(=S)NCCc2ccccc2)csc1C	none (no result: CYP2C9 inh, CYP2C19 inhib, CYP2C19 activ, CYP2C9 act)
CCOc1cc(C(=O)Nc2ccc3c(c2)OCO3)ccc1OC(F)F	none
C=CCc1ccc(O)c(-c2ccc(O)c(CC=C)c2)c1	Cav32 inh -5.4 (no result: CYP2C9 inh, PTK2B oligo ant, CYP2C19 inhib, CYP2C19 activ, CYP2C9 act)
CCC(Sc1nnc(C)s1)C(=O)Nc1nccs1 (stereo not drawn)	none
CCCCC(=O)N1C/C=C\[C@H](c2ccc(OC)cc2)N(Cc2ccc(F)cc2)C(=O)[C@@H]1C	none (no result: CYP2C9 inh, PTK2B oligo ant, CYP2C19 inhib, CYP2C19 activ, CYP2C9 act)
Cc1ccc(-c2noc(CCC(=O)N(C)c3ccccc3C)n2)cc1	CYP2C9 inh 94, Cav32 inh -5.6, CYP2C19 inhib 82
Cc1sc2ncnc(SCC(=O)c3ccc(Cl)s3)c2c1C	none (no result: Cav32 inh, PTK2B oligo ant)
CCOC(=O)COc1ccc(S(=O)(=O)N2CCN(c3ccccc3F)CC2)cc1	CYP2C9 inh 81.0, CYP2C19 inhib 68.0
Cc1ccc(-c2cc(C(=O)Nc3cnn(C(C)C)c3)no2)cc1	none
CCOC(=O)N1CCN(Cc2nc3c(c(=O)[nH]c(=O)n3C)n2Cc2ccccc2C)CC1	none
COC(=O)c1sc2cnccc2c1N	none
COc1cc(C2C(C(=O)OC(C)C)=C(C)Nc3ncnn32)cc(OC)c1OC (stereo not drawn)	CYP2C9 inh 78 (no result: PTK2B oligo ant)
O=C(OCCN1C(=O)c2ccccc2C1=O)c1ccc(S(=O)(=O)N2CCCCCC2)cc1	CYP2C9 inh 82
CC(=NC1CCCCC1)C1=C(O)c2ccccc2C1=O	CYP2C9 inh 86, CYP2C19 inhib 87
CC(C)(C)OC(=O)N1Cc2ccccc2C[C@H]1C(=O)O	none
CCOC(=O)C(NC(C)=O)(Nc1cccc(F)c1)C(F)(F)F (stereo not drawn)	none
O=C(CSc1nc2ccccc2s1)N1CCOCC1	CYP2C19 inhib 78.3
CN1CCN(NC(=O)c2cccc(Br)c2)CC1	none (no result: CYP2C9 inh, Cav32 inh, CYP2C19 inhib, CYP2C19 activ, CYP2C9 act)
Cc1ccc(N=C(NOCc2ccc(Cl)cc2Cl)c2nonc2N)c(C)c1	CYP2C9 inh 74
C=CCc1cc(C(=O)N2CCCCC2)ccc1O	CYP2C19 inhib 89.2 (no result: Cav32 inh)
CCN(C(=O)CCc1nc(-c2ccc(OC)cc2)no1)c1cc(OC)ccc1OC	CYP2C9 inh 75, Cav32 inh -6.5, CYP2C19 inhib 59
CCOc1ccc(N(CC(=O)NC2CCCC2)C(=O)CCCC(=O)Nc2ccccn2)cc1	none
CCc1ccc2[nH]c(=O)c(CN(CCO)C(=O)NCc3ccccc3)cc2c1	none
Cc1ccc(C2CC(c3ccccc3)=NN2C(=O)CSc2nnc(-c3ccncc3)n2C)o1 (stereo not drawn)	none (no result: CYP2C9 inh, Cav32 inh, CYP2C19 inhib, CYP2C19 activ, CYP2C9 act)
CCC1C2CN(C(C)=O)CC=C2C(C#N)=C(N)C1(C#N)C#N (stereo not drawn)	none
